Data on six molecules can be found in PubChem BioAssay.

Assay [1] concerns Plasmodium falciparum Sir2 (PF13_0152, Sir2A). Put plainly: Plasmodium falciparum Sir2A binding compounds – biochemical, small-molecule microarray, 635 nm fluorescence, primary screen (AID 1098).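 Also: score merges spot fluorescence intensity with its signal-to-noise ratio.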 As to conditions: fluorescence 635 nm, higher = more signal.
Assay [2] in a line: probe aDKK1 binding to arrayed compounds – biochemical, biotinylated probe, 635/667 nm fluorescence, primary screen (AID 1099).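 Also: score merges 667nm spot fluorescence with signal to noise across triplicate slides.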 As to conditions: small-molecule microarray, higher = more signal.
The nature of assay [3]: probe aCHRDL2 binding to arrayed compounds – biochemical, biotinylated probe, 635/667 nm fluorescence, primary screen (AID 1100). The settings on record: small-molecule microarray, higher = more signal.
Assay [4] can be described thus: change in splice reporter luminescence, either direction, cell-based, HEK293, spliceosome inhibition project, primary screen (AID 1101).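 Also: HEK293 cells carrying a splicing-competent luciferase reporter gene; test concentration not given here.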 The settings on record: HEK293 splicing luciferase reporter, 24 h, higher = more signal, called active from +8 up or from −8 down.
For assay [5], the target named is Fibroblast growth factor 10 (Homo sapiens) (UniProt O15520). As to the kind of experiment: compounds binding fibroblast growth factor 10 – biochemical, small-molecule microarray, 635 nm fluorescence, primary screen (AID 1102). The settings on record: FGF10 binding, fluorescence 635 nm, higher = more signal.
Assay [6] deals with glycogen synthase kinase-3 (GSK3A per assay name; protocol says GSK3B). As to the kind of experiment: compounds binding glycogen synthase kinase-3 – biochemical, small-molecule microarray, 635 nm fluorescence, GSK3A, primary screen (AID 1103). Also: the record names both GSK3A and GSK3B. The settings on record: fluorescence 635 nm, higher = more signal.
Assay [7] has as its target Epidermal growth factor receptor (Homo sapiens) (UniProt P00533). Put plainly: compounds binding epidermal growth factor receptor – biochemical, small-molecule microarray, 635 nm fluorescence, primary screen (AID 1104).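 Also: score merges 667 nm emission intensity with spot signal to noise over triplicate slides.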 As to conditions: EGFR binding, higher = more signal.
Assay [8] concerns the target Follistatin-related protein 3 (Homo sapiens) (UniProt O95633). Put plainly: compounds binding follistatin-related protein 3 – biochemical, small-molecule microarray, 635 nm fluorescence, primary screen (AID 1105).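 Also: score merges emission near 667 nm and signal to noise per printed spot across three slides.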 The settings on record: FSTL3 binding, higher = more signal.
Assay [9] deals with Dickkopf-related protein 1 (Homo sapiens) (UniProt O94907). Put plainly: small molecules binding DKK1 protein – biochemical, small-molecule microarray, 635 nm fluorescence scan, primary screen (AID 1106).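 Also: score merges emission near 667 nm with signal to noise over three replicate slides.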 The settings on record: higher = more signal.
The test system of assay [10] is Inhibin beta A chain (activin A). As to the kind of experiment: small molecules binding activin A – biochemical, small-molecule microarray, 635 nm fluorescence scan, primary screen (AID 1107).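 Also: mouse activin A protein probed at 4.33 µg/mL on printed slides; score merges bound-protein fluorescence near 667 nm with spot signal-to-noise.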 The settings on record: INHBA, higher = more signal.
In assay [11] the test system is Human papillomavirus type 1a protein E7 (residues 44-93). As to the kind of experiment: small molecules binding HPV E7 44-93 – biochemical, small-molecule microarray, residues 44-93, 635 nm fluorescence, primary screen (AID 1108).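 Also: E7 fragment applied at 1 µg/mL in TBST for 1 h at 4 C; score combines spot fluorescence with its signal to noise ratio.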 As to conditions: fluorescence 635 nm, higher = more signal.
Assay [12] is described as follows: hepatitis C replication reporter changes, two-sided – Huh7 cells, luciferase reporter, HCV replication inhibitor project, primary screen (AID 1109).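 Also: huh7 hepatoma cells harbouring a luciferase neomycin HCV replicon reporter; luciferase luminescence as measure of HCV replicon replication; test concentration not given here.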 The settings on record: Huh7 HCV replicon luciferase reporter, 48 h; higher = more signal. A general note: In a reporter assay the amount or activity of a reporter protein is the signal.
Assay [13] deals with Left-right determination factor 2 (Homo sapiens) (UniProt O00292). Put plainly: small molecules binding LEFTY2 protein – biochemical, small-molecule microarray, 635 nm fluorescence scan, primary screen (AID 1110). The settings on record: higher = more signal.
Assay [14] concerns the target Calmodulin-1 (Homo sapiens) (UniProt P0DP23). As to the kind of experiment: small molecules binding calmodulin-1 with EGTA – biochemical, small-molecule microarray, Cy5-labelled CALM1, profiling panel (AID 1111).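 Also: labelled calmodulin applied in Tris saline Tween buffer holding calcium plus EGTA and DTT.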 The settings on record: Cy5-CALM1 binding fluorescence, higher = more signal.
Assay [15] has the same target. As to the kind of experiment: small molecules binding Ca-loaded calmodulin-1 – biochemical, small-molecule microarray, Cy5-labelled CALM1, plus calcium, artefact control for SMM control-protein annotation, profiling panel (AID 1112).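 Also: score merges spot fluorescence with signal to noise from triplicate slides.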 The settings on record: Cy5-CALM1 binding fluorescence, higher = more signal.
The nature of assay [16]: probe aWnt5a binding to arrayed compounds – biochemical, biotinylated probe, 635/667 nm fluorescence, primary screen (AID 1113).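 Also: score merges 667 nm fluorescence intensity with signal-to-noise per printed feature.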 The settings on record: small-molecule microarray, higher = more signal.
Assay [17] can be described thus: probe aShh binding to arrayed compounds – biochemical, biotinylated probe, 635/667 nm fluorescence, primary screen (AID 1114).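 Also: probe is biotin-labelled aShh protein from a stem cell growth factor screen; measures binding of labelled protein to compounds printed on the slide; score merges feature fluorescence at 667 nm with signal-to-noise.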 As to conditions: small-molecule microarray, higher = more signal.
Assay [18] is described as follows: probe aNog binding to arrayed compounds – biochemical, biotinylated probe, 635/667 nm fluorescence, primary screen (AID 1115).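 Also: probe is biotinylated aNog protein used at 0.15 µg/mL for 1 h at 4 C; z-score combines 667 nm fluorescence of each spot with its signal to noise.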 The settings on record: small-molecule microarray, higher = more signal.
In assay [19] the target is Torsin-1A-interacting protein 1 (Homo sapiens) (UniProt Q5JTV8). As to the kind of experiment: compound microarray binding of lysate hLAP1 – cell lysate, small-molecule microarray, COS7 lysate, 635/667 nm fluorescence, primary screen (AID 1116). As to conditions: 635 nm fluorescence, higher = more signal.
Assay [20] has as its target Alpha-bungarotoxin (Bungarus multicinctus) (UniProt P60615). As to the kind of experiment: compounds binding labelled alpha-BTX control protein – biochemical, small-molecule microarray, Alexa647 label, 635/667 nm fluorescence, artefact control for SMM control protein annotation, profiling panel (AID 1117). As to conditions: alpha-BTX-A647 binding fluorescence, higher = more signal.

Activity calls are given as the source filed them.

Dickkopf-related protein 1 (Homo sapiens), sequence (O94907 whole entry, looked up): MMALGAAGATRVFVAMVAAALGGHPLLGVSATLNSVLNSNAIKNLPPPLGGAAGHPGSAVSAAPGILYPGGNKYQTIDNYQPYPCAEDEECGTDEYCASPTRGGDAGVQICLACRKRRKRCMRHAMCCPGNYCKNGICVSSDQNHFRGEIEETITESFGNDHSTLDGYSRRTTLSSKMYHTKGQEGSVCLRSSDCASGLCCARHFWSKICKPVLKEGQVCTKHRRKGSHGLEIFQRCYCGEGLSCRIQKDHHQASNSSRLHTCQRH
Torsin-1A-interacting protein 1 (Homo sapiens), sequence (Q5JTV8 whole entry, looked up): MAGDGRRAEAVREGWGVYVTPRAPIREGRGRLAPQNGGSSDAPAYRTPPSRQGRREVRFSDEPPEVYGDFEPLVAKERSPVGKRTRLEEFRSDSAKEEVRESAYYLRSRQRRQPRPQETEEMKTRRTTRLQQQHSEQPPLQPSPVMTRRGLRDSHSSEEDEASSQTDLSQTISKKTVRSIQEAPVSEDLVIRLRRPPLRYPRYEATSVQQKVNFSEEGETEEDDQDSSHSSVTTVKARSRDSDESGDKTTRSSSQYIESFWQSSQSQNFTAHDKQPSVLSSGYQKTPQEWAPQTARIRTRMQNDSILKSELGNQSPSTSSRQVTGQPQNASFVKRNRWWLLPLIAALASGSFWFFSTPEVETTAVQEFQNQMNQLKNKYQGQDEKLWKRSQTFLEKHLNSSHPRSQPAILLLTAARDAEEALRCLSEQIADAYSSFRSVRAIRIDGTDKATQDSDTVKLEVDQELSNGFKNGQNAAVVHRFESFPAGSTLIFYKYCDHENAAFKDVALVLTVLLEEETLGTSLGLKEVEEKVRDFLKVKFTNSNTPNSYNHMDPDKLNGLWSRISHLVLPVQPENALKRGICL
Alpha-bungarotoxin (Bungarus multicinctus), sequence (P60615 whole entry, looked up): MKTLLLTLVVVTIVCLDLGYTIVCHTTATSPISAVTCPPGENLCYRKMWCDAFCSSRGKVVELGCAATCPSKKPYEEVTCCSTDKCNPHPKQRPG
Follistatin-related protein 3 (Homo sapiens), sequence (O95633 whole entry, looked up): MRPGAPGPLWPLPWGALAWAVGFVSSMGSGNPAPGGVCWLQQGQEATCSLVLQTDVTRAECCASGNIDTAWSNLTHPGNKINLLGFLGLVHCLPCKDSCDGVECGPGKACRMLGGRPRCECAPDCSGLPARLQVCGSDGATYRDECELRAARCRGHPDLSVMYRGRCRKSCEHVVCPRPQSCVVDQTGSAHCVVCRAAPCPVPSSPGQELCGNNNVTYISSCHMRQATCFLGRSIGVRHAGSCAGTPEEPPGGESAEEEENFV
Epidermal growth factor receptor (Homo sapiens), sequence (P00533 whole entry, looked up): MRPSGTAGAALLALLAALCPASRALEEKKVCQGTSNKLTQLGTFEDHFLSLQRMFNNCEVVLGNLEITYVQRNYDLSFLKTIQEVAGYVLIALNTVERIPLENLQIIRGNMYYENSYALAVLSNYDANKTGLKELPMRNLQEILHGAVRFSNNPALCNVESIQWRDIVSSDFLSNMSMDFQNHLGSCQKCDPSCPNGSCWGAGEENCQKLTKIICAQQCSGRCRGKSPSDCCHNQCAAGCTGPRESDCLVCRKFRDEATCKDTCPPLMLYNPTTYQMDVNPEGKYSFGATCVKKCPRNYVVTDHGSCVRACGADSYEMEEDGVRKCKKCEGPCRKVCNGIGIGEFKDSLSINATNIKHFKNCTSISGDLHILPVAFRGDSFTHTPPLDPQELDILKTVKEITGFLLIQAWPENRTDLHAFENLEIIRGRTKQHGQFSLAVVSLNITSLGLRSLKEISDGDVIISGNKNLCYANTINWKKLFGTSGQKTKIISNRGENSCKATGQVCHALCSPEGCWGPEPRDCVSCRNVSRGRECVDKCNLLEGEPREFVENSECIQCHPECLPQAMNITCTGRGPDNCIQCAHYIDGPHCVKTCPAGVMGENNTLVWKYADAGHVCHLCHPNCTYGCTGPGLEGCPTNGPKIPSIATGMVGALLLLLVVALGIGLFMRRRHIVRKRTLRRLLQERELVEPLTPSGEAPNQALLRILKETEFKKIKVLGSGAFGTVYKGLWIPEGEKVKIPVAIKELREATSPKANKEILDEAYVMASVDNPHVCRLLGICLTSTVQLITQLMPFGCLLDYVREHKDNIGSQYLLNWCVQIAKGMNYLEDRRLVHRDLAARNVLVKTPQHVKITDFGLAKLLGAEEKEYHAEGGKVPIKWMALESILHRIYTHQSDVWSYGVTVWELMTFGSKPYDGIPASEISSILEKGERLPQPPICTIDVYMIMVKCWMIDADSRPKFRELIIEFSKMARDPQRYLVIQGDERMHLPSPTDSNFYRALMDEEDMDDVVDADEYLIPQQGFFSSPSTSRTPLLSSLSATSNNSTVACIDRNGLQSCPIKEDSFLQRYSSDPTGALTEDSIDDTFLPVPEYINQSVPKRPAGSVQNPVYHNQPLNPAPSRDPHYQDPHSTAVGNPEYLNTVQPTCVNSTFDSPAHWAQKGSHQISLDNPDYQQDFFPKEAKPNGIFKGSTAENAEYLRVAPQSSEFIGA
Left-right determination factor 2 (Homo sapiens), sequence (O00292 whole entry, looked up): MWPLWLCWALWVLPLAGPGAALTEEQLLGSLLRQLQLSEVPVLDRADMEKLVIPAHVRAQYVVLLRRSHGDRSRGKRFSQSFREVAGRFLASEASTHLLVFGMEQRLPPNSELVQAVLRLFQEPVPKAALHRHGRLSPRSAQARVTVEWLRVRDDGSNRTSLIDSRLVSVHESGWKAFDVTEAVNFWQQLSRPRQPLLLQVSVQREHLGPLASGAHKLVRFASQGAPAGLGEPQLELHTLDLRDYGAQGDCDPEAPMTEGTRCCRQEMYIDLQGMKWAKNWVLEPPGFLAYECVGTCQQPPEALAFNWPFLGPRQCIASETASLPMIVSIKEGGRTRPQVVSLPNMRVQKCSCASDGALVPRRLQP
Fibroblast growth factor 10 (Homo sapiens), sequence (O15520 whole entry, looked up): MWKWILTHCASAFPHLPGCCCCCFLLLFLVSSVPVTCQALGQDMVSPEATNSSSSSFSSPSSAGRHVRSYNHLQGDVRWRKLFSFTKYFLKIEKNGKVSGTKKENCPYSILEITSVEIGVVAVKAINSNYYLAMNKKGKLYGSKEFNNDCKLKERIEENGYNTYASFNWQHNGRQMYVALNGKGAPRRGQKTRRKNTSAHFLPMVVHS

Take `CC(C)OC(=O)CC(=O)CC(O)c1cccc([N+](=O)[O-])c1` (stereo not given): the composite z-score in assay [1] is 0.784; in assay [2] it was 0.645; in assay [3], 0.851; in assay [5] it was 0.366; in assay [6], 0.814; in assay [7] it was -0.113. The composite z-score is 0.753 in [8]; -0.229 in assay [9]; 0.916 in assay [10]; 1.31 in assay [11]; 0.117 in assay [13]; 0.834 in assay [14]. For the same molecule, the composite z-score was 0.17 in assay [15]; 0.264 in assay [16]; 0.418 in [17]; -0.138 in [18]; 1.24 in assay [19]; 0.288 in [20]. Also, the z-score in assay [4] is -2.86 (inactive); in assay [12], -1.6.
Turning to `Cc1ccc(S[C@]2(C(=O)NCC(F)(F)F)CC(=O)N(Cc3ccccc3C(F)(F)F)[C@@H]2c2ccc(CO)cc2)cc1`, the composite z-score in assay [1] was -0.57; in assay [2], 0.228; in assay [3], 0.942; in assay [5], -0.83; in assay [6], -1.23; in assay [7], -0.548. In addition, the composite z-score in [8] is -1.51; in assay [9] it was -1.07; in assay [10], 0.247; in assay [11] it was -0.654; in assay [13], -1.32; in [14] it was -0.39. Also, the composite z-score in [15] was 0.0313; in [16] it was -0.199; in assay [17], -0.253; in [18] it was 0.526; in assay [19], 0.0216; in [20], -0.693. Also, the figures for the z-score in assay [4] and in assay [12] were 0.338 (inactive) and 0.169, respectively.
With `C[C@@H]1ON(c2ccc(I)cc2)[C@H](c2cccc(NC(=O)OCC3c4ccccc4-c4ccccc43)c2)[C@H]1C(=O)N1C(=O)OC[C@H]1Cc1ccccc1`, the composite z-score in [1] is 0.683; in assay [2], 1.04; in [3], -0.387; in assay [5], 0.252; in [6] it was 0.529; in assay [7] it was 0.325. In addition, the composite z-score in [8] was determined as 0.951; in [9], 1.05; in assay [10], 0.529; in assay [11], 0.531; in assay [13] it was 0.678; in assay [14] it was 0.224. Moreover, the composite z-score in assay [15] was -0.435; in assay [16], -0.142; in assay [17], -0.0866; in [18], -0.285; in [19], 0.246; in assay [20], -0.0652. The z-score in [4] was -0.271 (inactive); in assay [12], -0.31.
On to `[N-]=[N+]=Nc1ccccc1C[C@@]1(C(=O)NCC(O)CO)N=C(c2ccc(OCCCO)cc2)O[C@@H]1c1ccccc1` (stereo not given in full), for which the composite z-score in assay [1] was 0.973; in assay [2], 0.262; in [3] it was 0.9; in assay [5], -0.134; in assay [6], 0.119; in [7], -1.16. In addition, the composite z-score in assay [8] is -0.932; in [9], -1.17; in [10], 0.0121; in assay [11] it was 0.355; in assay [13], -1.28; in assay [14] it was 0.754. In addition, the composite z-score in assay [15] is 0.0985; in assay [16] it was 0.0431; in [17] it was 0.151; in assay [18], 0.0308; in [19], 1.48; in [20], -0.422. For the same molecule, the figures for the z-score in [4] and in assay [12] were -0.0949 (inactive) and -0.688, respectively.
`CN(C)CCCCNC(=O)[C@H]1C[C@H]2C(=O)N3CCC[C@H]3C(=O)N2[C@H]1c1cccc(OCCO)c1`: the composite z-score in assay [1] was 1.67; in [2], 0.0092; in assay [3], 0.833; in assay [5], 0.425; in assay [6], 0.676; in [7] it was -0.497. Also, the composite z-score in [8] is -0.0327; in [9] it was -0.0023; in assay [10], 0.0098; in assay [11], 1.4; in assay [13] it was -0.35; in assay [14], 0.915. Moreover, the composite z-score in [15] was 0.836; in assay [16], -0.144; in assay [17] it was 0.134; in [18], 1.14; in assay [19] it was 0.495; in assay [20] it was 1.43. For the same molecule, the z-score was -0.0803 (inactive) in assay [4] and -0.0955 in assay [12].
Regarding `NC(=O)N1C(=O)C2C(C1=O)C1C=C(CCCO)C2C(C2CC2)N1Cc1sc2ccccc2c1Cl` (stereo not given), the composite z-score was 0.903 in assay [1]; -0.129 in [2]; 0.256 in assay [3]; 1.15 in [5]; 1.09 in [6]; -0.271 in [7]. Moreover, the composite z-score stood at 0.808 in [8]; 0.158 in [9]; 0.303 in [10]; 0.173 in [11]; 0.138 in [13]; 1.42 in [14]. The composite z-score in [15] was 0.459; in [16] it was -0.0685; in [17], 0.138; in assay [18] it was 0.654; in assay [19], 1.19; in assay [20], 1.67. Besides, the z-score in assay [4] was 1.01 (inactive); in assay [12], -1.63.
